# Results from PubChem BioAssay (NCATS).
# Active and inactive are the calls of the source. Calls come from the whole dose curve; as a rule, active = well fitted inhibition curve with a large enough effect; inconclusive = small, poorly fitted or top-dose-only effect; inactive = no such curve, though single readings can be large or run the other way.
# Assay: qHTS assay for measurement of the activity of small molecule inhibitors on Zika virus induced Caspase-3 activity in human astrocytoma cells (AID 1224859)
# Conditions: SNB-19 ZIKV-induced caspase-3/7, luminescence, 6 h; series mostly up to 45.7 µM
# Procedure, shortened: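 Luminescent caspase-3/7 read-out (30 min reagent, room temperature) in human SNB-19 cells infected 6 h with ZIKV (2 FFU/cell) after 1 h compound pre-incubation; Data were normalised to uninfected and infected wells.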
row,Compound,outcome
1,CC(Cc1ccc(OCC(=O)O)cc1)NCC(O)c1cccc(Cl)c1 (configuration not stated),inactive
2,N[C@@H](Cn1ccc(=O)[nH]c1=O)C(=O)O,inactive
3,O=C(O)c1cc[c]([Hg][Cl])cc1,inactive
4,O=[N+]([O-])c1ccc2nc(N3CCNCC3)ccc2c1,inactive
5,Ic1ccccc1CNC1C2CCN(CC2)C1C(c1ccccc1)c1ccccc1 (configuration not stated),inactive
6,N[C@@H](CCl)C(=O)O,inactive
7,CCS(=O)(=O)Nc1cccc(C(=C2CCCCC2)c2cnc[nH]2)c1,inactive
8,CCCN(CCC)CCc1c[nH]c2ccc(C(N)=O)cc12,inactive
9,O=S1(=O)N(CCN2CC=C(c3c[nH]c4cc(F)ccc34)CC2)c2cccc3c2N1CCC3,inactive
10,CCCn1c(C)c(C(=O)c2ccc3ccccc3c2)c2ccccc21,inactive
11,CCCN1CCc2cc(O)cc3c2[C@H]1Cc1ccc(O)c(O)c1-3,inactive
12,CCCN1CCc2cccc3c2[C@H]1Cc1ccc(O)c(O)c1-3,inactive
13,c1ccc2c(c1)[I+]c1ccccc1-2,inactive
14,Cc1[nH]c2ccc(O)cc2c1CCN,inactive
15,CN1CCc2cc(O)cc3c2[C@H]1Cc1ccc(O)c(O)c1-3,inactive
16,c1ccc2cc(CC3=NCCN3)ccc2c1,inactive
17,COc1ccc2c(c1)c(CCN1CCOCC1)c(C)n2C(=O)c1cccc(Cl)c1Cl,inactive
18,N#CCCN,inactive
19,CCCCCCC(C)(C)c1ccc([C@@H]2C[C@H](O)CC[C@H]2CCCO)c(O)c1,inactive

row,Compound,outcome
1,NC(CCCCCP(=O)(O)O)C(=O)O (configuration not stated),inactive
2,CN(N=O)c1ccc(O)c(O)c1,inactive
3,CCN(CCCl)Cc1ccccc1Br,inactive
4,CN(C(=O)Cc1ccc(Cl)c(Cl)c1)C(CN1CCCC1)c1cccc(OCC(=O)O)c1 (configuration not stated),inactive
5,C=CCN1CCc2cccc3c2[C@H]1Cc1ccc(O)c(O)c1-3,inactive
6,CC(N)Cc1c[nH]c2ccc(OCc3cccs3)cc12 (configuration not stated),inactive
7,C=CCN1CC[C@]23c4c5ccc(O)c4O[C@H]2/C(=N/NC(=O)c2ccccc2)CC[C@@]3(O)[C@H]1C5,inactive
8,C[C@H](Cc1ccc2c(c1)OC(C(=O)O)(C(=O)O)O2)NC[C@H](O)c1cccc(Cl)c1,inactive
9,NC(=O)c1ccc(OCC(O)CN2CC=C(c3ccc(F)cc3)CC2)cc1 (configuration not stated),inactive
10,c1ccc2c(N3CCNCC3)cccc2c1,inactive
11,C[N+](C)(C)CC#CCOC(=O)Nc1cccc(Cl)c1,inactive
12,C[C@@H]1[C@@H]2Cc3ccc(O)cc3[C@@]1(C)CCN2CC1CC1,inactive
13,COC(=O)N1CCN(C(=O)Cc2ccc(Cl)c(Cl)c2)C(CN2CCCC2)C1 (configuration not stated),inactive
14,O=[N+]([O-])c1cc(O)c(O)c([N+](=O)[O-])c1,inactive
15,C=CCN1CCC23c4c5ccc(O)c4O[C@H]2C(=O)CC[C@@]3(O)C1C5 (some centres not stated),inactive
16,C[Se]C[C@H](N)C(=O)O,inactive
17,NC(N)=Nc1ccc2[nH]c3c(c2c1)C[C@@]1(O)[C@H]2Cc4ccc(O)c5c4[C@@]1(CCN2CC1CC1)[C@H]3O5,inactive
18,CC(N)c1cccc(Cl)c1Cl (configuration not stated),inactive
